Potency and viability data for 13 compounds are collected here from PubChem BioAssay (NCATS).

Structures are written as SMILES. Inconclusive results are not listed. Values without a mark were called inactive. Calls of active or inactive are those of the source. Calls come from the whole dose curve; as a rule, active = well fitted cell-killing curve with a large enough effect; inconclusive = small, poorly fitted or top-dose-only effect, or effect the other way; inactive = no such curve, though single readings can be large or run the other way.

Assay [1] can be described thus: Quantitative High-Throughput drug screen in 47 multiple myeloma cell lines against the NCATS MIPE library collection: SKMM1_PLB cell viability assay (AID 1919863). Note: nearly all actives have a fitted effect of over 35% in size. Particulars: SKMM1 myeloma viability, CellTiter-Glo ATP, 48 h; viability: stronger effect = lower value. In outline:
(§1)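 Cells were exposed to library compounds for 48 hours, after which ATP was measured by CellTiter-Glo. Signal was taken as median relative luminescence units.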

A short description of assay [2]: Quantitative High-Throughput drug screen in 47 multiple myeloma cell lines against the NCATS MIPE library collection: U266_ATCC cell viability assay (AID 1919864).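 For viability (% of DMSO control): 0% = media-only wells without cells and 100% = DMSO-only wells.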 Note: nearly all actives have a fitted effect of over 35% in size. An outline of the steps: as §1
Assay [3] can be described thus: Quantitative High-Throughput drug screen in 47 multiple myeloma cell lines against the NCATS MIPE library collection: XG6_PLB cell viability assay (AID 1919865). Note: nearly all actives have a fitted effect of over 40% in size. An outline of the steps: as §1
Assay [4] can be described thus: Quantitative High-Throughput drug screen in 47 multiple myeloma cell lines against the NCATS MIPE library collection: XG1_PLB cell viability assay (AID 1919866). Note: nearly all actives have a fitted effect of over 35% in size. In outline:
as §1

The nature of assay [5]: Quantitative High-Throughput drug screen in 47 multiple myeloma cell lines against the NCATS MIPE library collection: VP6_DJ cell viability assay (AID 1919867). Note: nearly all actives have a fitted effect of over 40% in size. An outline of the steps:
as §1

Assay [6] can be described thus: Quantitative High-Throughput drug screen in 47 multiple myeloma cell lines against the NCATS MIPE library collection: PE2_PLB cell viability assay (AID 1919869). Note: nearly all actives have a fitted effect of over 35% in size. An outline of the steps: as §1
Assay [7] can be described thus: Quantitative High-Throughput drug screen in 47 multiple myeloma cell lines against the NCATS MIPE library collection: KMS11_JCRBsus cell viability assay (AID 1919873). Note: nearly all actives have a fitted effect of over 50% in size. An outline of the steps:
as §1

A short description of assay [8]: Quantitative High-Throughput drug screen in 47 multiple myeloma cell lines against the NCATS MIPE library collection: KMS28BM_JCRB cell viability assay (AID 1919874). Note: nearly all actives have a fitted effect of over 35% in size. In outline:
as §1

A short description of assay [9]: Quantitative High-Throughput drug screen in 47 multiple myeloma cell lines against the NCATS MIPE library collection: UTMC2_PLB cell viability assay (AID 1919868).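 For viability (% of DMSO control): 100% = DMSO-only wells and 0% = media-only wells without cells.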 Note: nearly all actives have a fitted effect of over 55% in size. As to conditions: CellTiter-Glo ATP luminescence, 48 h; viability (% of DMSO control): at 45.8 µM (top of the series). In outline:
as §1

The nature of assay [10]: Quantitative High-Throughput drug screen in 47 multiple myeloma cell lines against the NCATS MIPE library collection: PCM6_Riken cell viability assay (AID 1919870). Note: nearly all actives have a fitted effect of over 30% in size. An outline of the steps: as §1
A short description of assay [11]: Quantitative High-Throughput drug screen in 47 multiple myeloma cell lines against the NCATS MIPE library collection: RPMI8226_ATCC cell viability assay (AID 1919871). Note: nearly all actives have a fitted effect of over 30% in size. An outline of the steps:
as §1

Assay [12] can be described thus: Quantitative High-Throughput drug screen in 47 multiple myeloma cell lines against the NCATS MIPE library collection: OPM2_DSMZ cell viability assay (AID 1919872). Note: nearly all actives have a fitted effect of over 30% in size. An outline of the steps: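 qHTS of the MIPE 4.0 collection: 500 myeloma cells/well, 48 h drug exposure at 37C in 5% CO2, then CellTiter-Glo for 5 min at room temperature before luminescence reading.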
Potency is the fitted concentration of half-maximal effect.

Turning to `Nc1ncnc2c1nc(Cl)n2[C@@H]1O[C@H](CO)[C@@H](O)[C@@H]1O`, the Potency was 14.8 µM (active) in assay [1]; 14.8 µM (active) in assay [2]; 1.18 µM (active) in assay [3]; 16.6 µM (active) in assay [4]; 1.32 µM (active) in assay [5]; 0.235 µM (active) in assay [6]. Further, the Potency is 20.9 µM (active) in assay [7] and 13.2 µM (active) in assay [8].
Take `Cc1ccccc1C(C(=O)NC1CCCCC1)N(C(=O)Cn1ccnc1C)c1cccc(F)c1` (stereo not given): the Potency in assay [1] is 0.469 µM (active); in assay [2], 5.26 µM (active). The Potency entry in assay [3], in assay [4], in assay [6] and in [7] was “inactive” in each case.
For the compound `O=C1c2ccccc2-[n+]2ccc3c([nH]c4ccccc43)c21`, the Potency is 2.96 µM (active) in [1]; 2.35 µM (active) in assay [2]; 1.48 µM (active) in [3]; 1.05 µM (active) in assay [4]; 1.32 µM (active) in assay [9]; 1.87 µM (active) in assay [6]. For the same compound, the Potency in assay [10] was 0.59 µM (active); in [11], 2.96 µM (active); in assay [12], 2.64 µM (active); in assay [7], 1.05 µM (active); in assay [8], 1.32 µM (active).
Turning to `Cc1[nH]c(C=C2C(=O)Nc3ccc(S(=O)(=O)Cc4c(Cl)cccc4Cl)cc32)c(C)c1C(=O)N1CCC[C@H]1CN1CCCC1`, the Potency in assay [1] was 20.9 µM (active); in assay [2], 23.5 µM (active); in [3], 8.33 µM (active); in assay [4] it was 5.26 µM (active); in assay [5] it was 8.33 µM (active); in [9] it was 20.9 µM (active). Also, the Potency in assay [6] was 20.9 µM (active); in assay [10], 7.43 µM (active); in assay [11], 20.9 µM (active); in assay [12], 26.4 µM (active); in assay [7], 11.8 µM (active); in [8] it was 20.9 µM (active).
As for `Clc1ccc(C(c2ccc(Cl)cc2)n2cc[n+](CC(OCc3ccc(Cl)cc3Cl)c3ccc(Cl)cc3Cl)c2)cc1` (stereo not given), the Potency in [1] is 20.9 µM (active); in assay [2] it was 16.6 µM (active); in assay [3], 6.62 µM (active); in assay [4], 8.33 µM (active); in assay [5], 8.33 µM (active); in assay [9], 4.69 µM (active). Further, the Potency in [6] was 13.2 µM (active); in assay [10], 6.62 µM (active); in assay [11], 20.9 µM (active); in assay [12], 18.7 µM (active); in [7], 9.35 µM (active); in assay [8], 11.8 µM (active).
Consider `NS(=O)(=O)c1cccc2c1C(=O)c1cccc(O)c1C2=O`, for which the Potency is 0.372 µM (active) in [1]; 6.62 µM (active) in assay [2]; 0.372 µM (active) in [3]; 0.662 µM (active) in assay [5]; 0.372 µM (active) in assay [9]; 0.187 µM (active) in assay [6]. The Potency in assay [10] was 0.469 µM (active); in assay [11], 0.833 µM (active); in assay [12] it was 2.64 µM (active); in assay [7] it was 0.105 µM (active); in assay [8] it was 0.469 µM (active).
`CC[C@@]1(O)C[C@H](O[C@H]2C[C@H](N(C)C)[C@H](O[C@H]3C[C@H](O)[C@H](O[C@H]4CCC(=O)[C@H](C)O4)[C@H](C)O3)[C@H](C)O2)c2c(cc3c(c2O)C(=O)c2c(O)cccc2C3=O)[C@@H]1C(=O)OC`: the Potency in [1] is 0.833 µM (active); in assay [2], 0.418 µM (active); in assay [3], 0.296 µM (active); in assay [4] it was 0.132 µM (active); in assay [9], 0.187 µM (active); in [6], 0.526 µM (active). Besides, the Potency in [10] is 1.05 µM (active); in assay [11], 0.296 µM (active); in assay [12], 4.18 µM (active); in assay [7], 0.166 µM (active); in assay [8], 0.132 µM (active).
Turning to `COCCOC(=O)C1=C(C)NC2=C(C(=O)CC(c3ccccc3OC)C2)C1c1cccc(O)c1` (stereo not given), the Potency in assay [1] was 10.5 µM (active); in [2], 13.2 µM (active); in [3], 2.64 µM (active); in assay [4] it was 4.18 µM (active); in assay [5], 2.96 µM (active); in assay [6], 16.6 µM (active). For the same compound, the figures for the Potency in assay [12] and in [7] were 16.6 µM (active) and 5.26 µM (active), respectively.
For `COc1cc(NC(=O)c2ccc(-c3ccc(Cl)cc3)o2)cc(OC)c1`, in assay [1], the viability is 155%. Moreover, the Potency was 1.66 µM (active) in [2]; 1.66 µM (active) in [3]; 3.32 µM (active) in assay [4]; 8.33 µM (active) in [5]; 10.5 µM (active) in assay [9]; 5.9 µM (active) in assay [6]. Besides, the Potency in [10] is 5.9 µM (active). Besides, the Potency result in [11], in assay [7] and in [8] was “inactive” in each case.
As for `COc1ccc(-c2cc(=O)c3c(O)cc(O)cc3o2)cc1O`, in assay [1], the viability was 119%. Moreover, the Potency in assay [2] was 8.33 µM (active); in assay [3], 2.35 µM (active); in assay [4], 2.09 µM (active); in assay [5], 4.18 µM (active); in assay [9] it was 8.33 µM (active); in assay [6] it was 6.62 µM (active). Besides, the Potency was 3.32 µM (active) in assay [10] and 26.4 µM (active) in assay [7]. Also, the Potency entry in [11], in assay [12] and in assay [8] was “inactive” in each case.
For the compound `CC(C)(Cc1ccc2ccccc2c1)NC[C@@H](O)COc1cccc(Cl)c1C#N`, the viability in assay [1] is 126%. Further, the Potency result in assay [2], in [3], in assay [4], in [9], in assay [6] and in [10] was “inactive” throughout. For the same compound, the Potency entry in assay [12], in assay [7] and in [8] was “inactive” throughout.
As to `COc1cc2c(cc1OC)CN(CCc1ccc(NC(=O)c3cc(OC)c(OC)cc3NC(=O)c3cnc4ccccc4c3)cc1)CC2`, the viability in [1] is 118%. Also, the Potency is 5.26 µM (active) in assay [2]; 18.7 µM (active) in [3]; 20.9 µM (active) in assay [4]; 26.4 µM (active) in assay [6]; 18.7 µM (active) in assay [10]; 0.418 µM (active) in assay [11]. Besides, in [12], the Potency entry is “inactive”.
In the case of `O=C(NCc1ccccc1)c1csc(Nc2ccncn2)n1`, the Potency in [1] is 18.7 µM (active); in assay [2], 18.7 µM (active); in assay [3], 18.7 µM (active); in [4], 16.6 µM (active); in assay [9], 16.6 µM (active); in [6] it was 13.2 µM (active). Moreover, the Potency in [10] is 8.33 µM (active); in assay [11], 20.9 µM (active); in assay [7] it was 26.4 µM (active); in assay [8], 18.7 µM (active).

Usually viability stands for a read-out of living cells in per cent, often relative to untreated cells.
